TDP1 cell noCPT: qHTS for Inhibitors of human tyrosyl-DNA phosphodiesterase 1 (TDP1): qHTS in cells in absence of CPT; Potency, µM (top dose mostly 46.2 µM), inactives show top-dose activity change, negative = growth inhibition, hits mostly inhibitors; DT40 Tdp1-/- hTDP1 cells, no CPT, ATP luminescence, 48 h; AID 686978, 2013; hit rate 15% among 420,000; note: potency is the fitted concentration of half-maximal effect; nearly all actives have a fitted effect of over 55% in size
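DT40 Tdp1-/-;hTDP1 cells, no CPT (DMSO vehicle only), 400 cells/well; compounds pin-transferred; ≥48 hr, 37 °C; CellTiter-Glo 30 min RT dark, luminescence read.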
HT1080 IDH1KD tx: qHTS for induction of synthetic lethality in tumor cells producing 2HG: qHTS for the HT-1080-IDH1KD cell line | HT-1080 IDH1 knockdown viability, ATP luminescence, 48 h | AID 686971, 2013 | Potency, µM (series often up to 46.1 µM), for inactives: at the top dose activity, negative = toxicity, usual class: cytotoxic | hit rate 2% among 360,000;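 note: potency is the fitted concentration of half-maximal effect; 0% = DMSO wells and -100% = cell-free medium wells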
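In this qHTS, HT-1080 cells depleted of IDH1 are exposed for 48 h at 37 °C to compound titrations. Toxicity is scored from CellTiter-Glo luminescence, with DMSO as full viability and medium alone as none.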
IL1B secr inh: qHTS for Inhibitors of Inflammasome Signaling: IL-1-beta AlphaLISA Primary Screen | THP-1 LPS/ATP IL-1B secretion, AlphaLISA, 16 h; hits give low values | activity change, % at 57.5 µM | hit rate 4.7% among 360,000 | AID 743279, 2014; in the data active = activity change below about -50%; inconclusive = mostly about -30% to -49%
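Secreted IL-1B measured by AlphaLISA bead assay after 16 h compound exposure of THP-1 cells; compounds (final up to 57.5 uM) added 1 h before LPS (250 ng/mL) and ATP (1.25 mM) stimulation; lower signal means less secretion.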
TDP1 cell CPT: qHTS for Inhibitors of human tyrosyl-DNA phosphodiesterase 1 (TDP1): qHTS in cells in presence of CPT; Potency, µM (highest dose often 46.2 µM), without a hit: at the top dose activity change, negative = growth inhibition, usual class: inhibitors; hit rate 12% among 420,000; chicken DT40 Tdp1-/-;hTDP1 cells + 20 nM CPT, ATP luminescence, 48 h; note: potency is the fitted concentration of half-maximal effect; nearly all actives have a fitted effect of over 55% in size
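Chicken DT40 Tdp1-/- cells complemented with human TDP1, 400 cells/well, exposed to compounds plus 20 nM camptothecin for at least 48 h at 37 C; viability read as ATP content by CellTiter-Glo luminescence.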
HT1080NT lethal: qHTS for induction of synthetic lethality in tumor cells producing 2HG: qHTS for the HT-1080-NT fibrosarcoma cell line | hit rate 1.6% among 360,000 | Potency, µM (doses to about 46.1 µM), for the others: at the top dose activity, negative = less viability, most hits filed as cytotoxic | AID 686970, 2013 | HT-1080-NT fibrosarcoma viability, CellTiter-Glo ATP luminescence, 48 h;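 note: NT is the 2HG producing partner of a matched IDH1 knockdown line; potency is the fitted concentration of half-maximal effect; 0% = DMSO-treated cells and -100% = media-only wells without cells; nearly all actives have a fitted effect of over 55% in size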
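750 cells/well, RPMI + 5% FBS; 2 h settle, compound pin-transfer, 48 h at 37 degrees C. CellTiter-Glo 10 min RT, luminescence. Normalized to DMSO and media-only wells.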
ELG1 DNA repair: qHTS screen for small molecules that inhibit ELG1-dependent DNA repair in human embryonic kidney (HEK293T) cells expressing luciferase-tagged ELG1. HEK293T ELG1-luciferase reporter, luminescence, 16 h; DNA damage induced by 5-fluorouridine. Potency, µM (series often up to 46.1 µM), inactives show at the highest dose activity change, negative = inhibition, usual class: inhibitors. hit rate 2.3% among 330,000. AID 504467, 2011; note: potency is the fitted concentration of half-maximal effect; nearly all actives have a fitted effect of over 55% in size
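Overnight (16 hr) co-exposure of 2,000 cells/well to 5-fluorouridine and compound at 37 °C preceded detection. Luciferase was quantified via ONE-Glo luminescence; loss of signal denotes inhibition.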
* = called active by the depositor; i = inactive; ? = inconclusive; . = no result shown. Compounds with a hit are over-represented: about 19% of the library has one in this group of screens. Unless noted, calls come from the whole dose curve; as a rule, active = well fitted curve in the direction sought with a large enough effect; inconclusive = small, poorly fitted or top-dose-only effect, or another doubt; inactive = no such curve, though single readings can be large; an effect the other way counts as inactive or inconclusive. Unless noted, % is set by controls: 0 for no effect and ±100 for the full control effect.

SMILES	TDP1 cell noCPT	HT1080 IDH1KD tx	IL1B secr inh	TDP1 cell CPT	HT1080NT lethal	ELG1 DNA repair
COCc1ccc(CN2CCCC(CO)(Cc3cccc(OC)c3)C2)o1 (stereo not drawn)	-43%	-5%	-16	?	0%	2%
Cc1nn(CC(=O)N2CCN(c3ccccc3F)CC2)c(=O)c2cccn12	-16%	.	.	3%	.	.
CCn1cc(C2=NC(CC(C)C)CO2)c2ccccc21 (stereo not drawn)	15µM*	-14%	?	?	-4%	-4%
COc1cccc(OCc2nc3ccccc3n2CCOc2ccc(C)cc2)c1	16µM*	.	.	23µM*	.	.
COc1ccc(CNC(=O)Cc2nn(C)c(=O)c3ccccc23)cc1	7.3µM*	-20%	2	10µM*	-9%	-18%
CC1(C)Cc2nc3sc4c(SCC(=O)NCc5ccco5)ncnc4c3cc2CO1	2.3µM*	2.6µM*	0	2.1µM*	?	?
CCOC(=O)C1CCCN(C(=O)c2cc(F)cc(F)c2)CC1 (stereo not drawn)	7%	24%	21	-8%	22%	.
CCOC(=O)c1c(C)nc2c3ccccc3ccn12	-20%	-18%	1	?	-18%	?
Brc1ccsc1/C=N/Nc1ccccc1	-26%	?	-7	-18%	-22%	.
CCCCc1c(C)[nH]c(=S)[nH]c1=O	2%	4%	0	9%	4%	6%
CC(=O)N1CCc2cc(S(=O)(=O)CCC(=O)N3CCN(c4cccc(C)c4C)CC3)ccc21	15µM*	.	.	16µM*	.	.
COc1ccc(N(C)S(=O)(=O)c2cccc(C(=O)NCC(c3cccs3)N(C)C)c2)cc1 (stereo not drawn)	-26%	7%	-2	?	-4%	-8%
CC1CN(S(=O)(=O)c2ccc(C(=O)Nc3ccc(S(=O)(=O)N4CCOCC4)cc3)cc2)CC(C)O1 (stereo not drawn)	13µM*	-1%	i	?	-5%	8.2µM*
CN(C)CCCN1c2ccc3ccccc3c2Sc2cccc(Cl)c21	?	?	-96*	?	-20%	.
Cc1ccc(Cl)cc1NC(=O)CN1CCN(S(=O)(=O)N2CCC(C)CC2)CC1	?	3%	0	?	27%	-10%
Cc1nn(-c2ccccc2)cc1/C=N/O	-3%	6%	1	-12%	7%	3%
Cc1cc(CNC(=O)c2ccc3nc(Cc4ccccc4F)oc3c2)nn1C	?	13%	-14	?	13%	?
CCOc1ccccc1CNc1ccc2cc(S(=O)(=O)N3CCC(C)CC3)ccc2n1	23µM*	.	.	?	.	.
c1ccc(-c2nc(NCc3cccs3)c3ccccc3n2)cc1	?	?	-7	-14%	?	-5%
CC1CCN(C(=O)c2ccc3c(c2)NC(=O)/C(=C/c2ccccc2)S3)CC1	-21%	?	.	?	?	13%
CCOc1ccc(CNC(=O)C2CCN(C(=O)c3sccc3-n3cccc3)CC2)cc1	-24%	.	.	7%	.	.
S=C(Nc1cccc(Cl)c1)Nc1ccccc1Oc1ccccc1	21µM*	?	-21	?	?	4%
Cc1cccc(Nc2nnc(-c3ccc(N4CCOCC4)c([N+](=O)[O-])c3)c3ccccc23)c1	18µM*	-12%	-62*	?	-21%	8.2µM*
CC1=C(C(=O)Nc2ccccc2C(=O)N2CCCCC2)SCCO1	27%	4%	13	-12%	-7%	11%
Cc1nn2cc(-c3ccc(Cl)cc3)cnc2c1Cl	-24%	22%	0	?	25%	?
SMILES	TDP1 cell noCPT	HT1080 IDH1KD tx	IL1B secr inh	TDP1 cell CPT	HT1080NT lethal	ELG1 DNA repair
O=C(NCCN1CCC(n2c(=O)[nH]c3ccccc32)CC1)c1ccc(F)cc1Cl	?	6%	-10	?	1%	.
CCC(Sc1nc(N)c(NC(=O)c2ccc(Br)o2)c(=O)[nH]1)C(=O)O (stereo not drawn)	-2%	17%	i	-3%	0%	19%
CC(=O)Nc1ccc(S(=O)(=O)NNC(=S)NCc2ccco2)cc1	-10%	3%	5	?	10%	12%
COc1ccc(S(=O)(=O)Nc2ccc3c(c2)C(=O)N([C@@H](C)CO)C[C@H](C)[C@H](CN(C)S(=O)(=O)c2ccc(F)cc2)O3)cc1	?	0%	-26	?	2%	21µM*
CC1OC(Oc2ccc3ccc(=O)oc3c2-c2c(O)ccc3cc(Oc4ccc5ccc(=O)oc5c4)c(=O)oc23)C(O)C(O)C1O (stereo not drawn)	23%	7%	4	-2%	2%	7%
CCOC(=O)Cc1csc(SCC(=O)N2CCN(c3ccccc3)CC2)n1	-28%	-1%	10	-20%	0%	-23%
CCOc1cc(C(=O)N/N=C/c2cn(-c3ccccc3)nc2-c2cc3ccccc3o2)cc(OCC)c1OCC	13µM*	11%	22	23µM*	-4%	.
O=C(/C=C/N1CCOCC1)c1ccc(-c2ccccc2)cc1	21µM*	7%	-1	?	-5%	?
NCC1OC(n2cnc3c(N)ncnc32)CC1O (stereo not drawn)	-19%	13%	1	-7%	11%	.
COC(=O)Cc1ccc(OC(=O)c2cccc(S(=O)(=O)N3CCN(C)CC3)c2)cc1	-23%	1%	10	6%	4%	2%
CC(CNC(=O)c1cc(COc2c(F)cccc2F)on1)Oc1cccnc1 (stereo not drawn)	15µM*	0%	-17	21µM*	1%	-1%
CNc1ccc(Br)cc(C(=O)/C=C/c2cccc(Cl)c2Cl)c1=O	16µM*	-7%	-56*	18µM*	0%	0%
FC(F)Sc1ccc(NC(=S)NCc2ccccc2)cc1	?	21µM*	-92*	26µM*	?	-20%
CCOc1ccc(Br)cc1/C(C)=N\NC1=NCCN1	4.6µM*	?	-80*	5.8µM*	21µM*	?
N#Cc1ccccc1NS(=O)(=O)c1cc2c3c(c1)CCC(=O)N3CCC2	-8%	-7%	44	-2%	-1%	6%
CCN(CC)C(=O)CSc1nc2c(c(-c3cccnc3)c1C#N)CCCC2	-28%	-18%	-7	?	-10%	?
